From PubChem BioAssay (NCI)
Compounds without any hit were thinned out: in the full panel of roughly 83,000, 20% have a hit.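 Note: values are percent growth. 100 is the growth of untreated cells, values between 100 and 0 indicate rising inhibition; between -100 and 0 indicates cell death.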 Values without a mark were called inactive. Activity calls are given as the source filed them. How the source made its calls: active means growth percent below 10; inactive means the rest.

Tests used:
Experiment in all cases: NCI-60 one-dose screen, 48 h (100 = growth as untreated, 0 = no growth, -100 = all killed)
Conditions in all cases: 10 µM unless noted
[1] = tested on: RPMI-8226 leukemia
[2] = tested on: OVCAR-8 ovarian
[3] = tested on: OVCAR-5 ovarian
[4] = tested on: OVCAR-4 ovarian
[5] = tested on: IGROV1 ovarian
[6] = tested on: OVCAR-3 ovarian
[7] = tested on: HS 578T breast
[8] = tested on: NCI/ADR-RES ovarian
[9] = tested on: T-47D breast
[10] = tested on: SK-OV-3 ovarian

Compound	growth [1]	growth [2]	growth [3]	growth [4]	growth [5]	growth [6]	growth [7]	growth [8]	growth [9]	growth [10] [%]
CC1(O)COCCCCOc2c(CN)cccc2NC(=O)c2nc(cnc2N)-c2ccc(cc2)S(=O)(=O)C(C)(C)C1 (stereo not given)	-36.8% (active)	-22.8% (active)	3.73% (active)	-70.2% (active)	-57.3% (active)	-77.2% (active)	-53.2% (active)	48.5%	-19.8% (active)	
CNCCNc1nc2ccccc2c2c(=O)c3cc(F)ccc3sc12	-3.62% (active)	17.3%	86.4%	49.1%	37.6%	40.4%	56.9%	62.4%	-13.4% (active)	
COc1cc(/C(C#N)=C/c2nc3c(N4CCOCC4)nc(Cl)nc3n2C)cc(OC)c1OC	7.11% (active)	21.8%	34.6%	21.9%	8.43% (active)	0.593% (active)	0.385% (active)	8.53% (active)	33.9%	
Cc1ccc2cccc(Oc3ccc(Nc4ncnc5onc(-c6ccccc6)c45)cc3)c2n1	111%	91%	94.6%	71.9%	77.2%	93.8%	89.4%	87.3%	65.2%	
COc1cc(/C=C/C(=O)c2ccc(Nc3nc(NCCO)nc(N4CCOCC4)n3)cc2)cc(OC)c1OC	-21% (active)	11.6%	34%	23.9%	20.6%	2.88% (active)	9.53% (active)	53.7%	32.1%	
COc1cc(/C=C2\CN(C)C/C(=C\c3cc(CN4CCCC4)c(O)c(OC)c3)C2=O)cc(CN2CCCC2)c1O	81%	65.5%	94.5%	65.8%	82%	50%	87.8%	100%	79.7%	
COc1ccc(/C(C#N)=C/c2nc3c(N4CCOCC4)nc(Cl)nc3n2C)cc1OC	-7.23% (active)	14.5%	33.3%	-25% (active)	3.01% (active)	-86.1% (active)	13.2%	11.7%	-17.1% (active)	
NCCCNc1nc2ccccc2c2c(=O)c3cc(F)ccc3sc12	-2.73% (active)	2.1% (active)	26.8%	33%	20.1%	-16.4% (active)	34.6%	11.4%	-39% (active)	
CCCCN1CCN(c2ccc3nc(-c4ccc5nc(-c6ccc(OC)c(OC)c6)[nH]c5c4)[nH]c3c2)CC1	-19% (active)	3.24% (active)	13.7%	-46.1% (active)	-13.2% (active)	-46.8% (active)	-18.7% (active)	91%	17.6%	
COc1cc(C2CC(c3ccc(Nc4nc(NCCO)nc(N5CCOCC5)n4)cc3)=NN2c2cc(Cl)cc(Cl)c2)cc(OC)c1OC (stereo not given)	33.4%	48.8%	74.4%	57.2%	55%	56.9%	22.6%	48.8%	41.4%	
CCCCCCCCCCCCCCn1cc(C2=C(c3coc4ccc(OC)cc34)C(=O)NC2=O)c2ccccc21	122%	91.8%	93.8%	102%	81.6%	102%	98.5%	98.9%	96.2%	
Cc1sc2ncn(CC(=O)Nc3ccc(S(N)(=O)=O)cc3)c(=O)c2c1C	106%	96.5%	99.2%	108%	102%	108%	95.8%	105%	96.5%	
CC(=O)c1ccc(Nc2nc(NCCO)nc(Nc3ccc(Cl)cc3)n2)cc1	89.5%	93.4%	96.1%	95.7%	98.7%	95.5%	87.2%	91.9%	79.9%	
O=c1c(-c2nc3ccccc3[nH]2)cc2ccccc2n1Cc1cn(Cc2ccccc2Cl)nn1	12.4%	50.4%	78.2%	-22% (active)	27.9%	19.8%	19.2%	40.6%	66.4%	
O=C(Cn1cc(COc2ncnc3c2cnn3-c2ccccc2)nn1)Nc1cccc2ccccc12	93.7%	87.9%	98.4%	76.9%	102%	109%	85.1%	94.8%	87.1%	
O=Cc1c(OCc2cnnn2CC(=O)Nc2ccc(Br)cc2)ccc2ccccc12	104%	96.1%	95%	97%	85.9%	97.2%	85.1%	90.5%	78.7%	
Cc1ccc2c(n1)C(=O)C(Oc1ccc(Br)cc1)=CC2=O	78.7%	92.3%	114%	94.5%	104%	84.2%	100%	95.8%	59.2%	
S=C1NC2(c3ccccc3)CCC(=S)N2c2ccccc21 (stereo not given)	103%	100%	103%	105%	106%	119%	101%	109%	106%	
CNC(=O)c1cc(Oc2ccc(CC(=O)Nc3cc(C(C)(C)C)cn3C)cc2)ccn1	53.1%	65.2%	116%	48.9%	67%	81.6%	86.9%	72.4%	48.9%	
COc1cc(C=C2C(=O)N(C)C(=O)N(C)C2=O)cc(CN2CCCCC2)c1O	104%	105%	96.9%	103%	104%	105%	96%	105%	90.2%	
CC1=NCC2NC(=O)NC(C)=C12 (stereo not given)	100%	105%	97.4%	106%	97%	105%	93.6%	106%	113%	
O=c1oc2ccc(Br)cc2c(=O)n1-c1ccc(Br)cc1F	-13.8% (active)	12.3%	18.8%	10.4%	9.59% (active)	8.18% (active)	-5.29% (active)	2.87% (active)	-1.51% (active)	
COc1cccc(-c2nn(C)c3sc(C(=O)NCCN4CCN(c5ccccc5F)CC4)cc23)c1	-18.3% (active)	88%	88.4%		65.2%	64.9%	63%	84.9%	57.4%	88.7
O=C(c1nc2ccccc2[nH]1)C1C(c2ccc(F)cc2)C2CC3CCCCC3N2[C@@]12C(=O)Nc1ccc(Cl)cc12 (stereo not given in full)	13.9%	61.2%	61.8%	31.5%	42.8%	50.1%	69.2%	51%	37.4%	
NCCOc1ncccc1/C=C1\c2ccccc2-c2ccc(F)cc21	-14.6% (active)	14.9%	32.1%	43.3%		36.7%	44.2%	29.9%	21.2%	
OCCNc1nc(Nc2ccc(C3=NN(c4cc(Cl)cc(Cl)c4)C(c4ccc(C(F)(F)F)cc4)C3)cc2)nc(N2CCOCC2)n1 (stereo not given)	71.7%	68.1%	95.3%	64%	93%	86.1%	62.8%	68.3%	64.1%	
COc1cccc2c1C=C1CCCCC3=Cc4c(OC)cccc4OC13O2	42.6%	53.1%	63.9%	57.7%	57.5%	14.2%	42.8%	16.5%	40.3%	
O=C(Nc1ccc(F)c(Cl)c1)Nc1ccc(Cl)c(Cl)c1	65.8%	92.4%	114%		73.6%	61.1%	72.4%	59.1%	85.5%	84.3
COC(=O)C1(C)CCC[C@]2(C)[C@H]3C[C@H]4C(C(C)C)=C[C@]3(CC[C@@H]12)[C@H]1[C@@H]4[C@@H](OCC#CCN2CCOCC2)CC[C@@H]1OCC#CCN1CCOCC1 (stereo not given in full)	67.7%	83.2%	106%	64.7%	70.6%	86.3%	86.6%	74.9%	64.5%	
